{"source": "PubChem BioAssay"}
{"biological_target": "NADPH oxidase 5 (Homo sapiens) (UniProt Q96PH1)", "sequence (Q96PH1 whole entry, looked up)": "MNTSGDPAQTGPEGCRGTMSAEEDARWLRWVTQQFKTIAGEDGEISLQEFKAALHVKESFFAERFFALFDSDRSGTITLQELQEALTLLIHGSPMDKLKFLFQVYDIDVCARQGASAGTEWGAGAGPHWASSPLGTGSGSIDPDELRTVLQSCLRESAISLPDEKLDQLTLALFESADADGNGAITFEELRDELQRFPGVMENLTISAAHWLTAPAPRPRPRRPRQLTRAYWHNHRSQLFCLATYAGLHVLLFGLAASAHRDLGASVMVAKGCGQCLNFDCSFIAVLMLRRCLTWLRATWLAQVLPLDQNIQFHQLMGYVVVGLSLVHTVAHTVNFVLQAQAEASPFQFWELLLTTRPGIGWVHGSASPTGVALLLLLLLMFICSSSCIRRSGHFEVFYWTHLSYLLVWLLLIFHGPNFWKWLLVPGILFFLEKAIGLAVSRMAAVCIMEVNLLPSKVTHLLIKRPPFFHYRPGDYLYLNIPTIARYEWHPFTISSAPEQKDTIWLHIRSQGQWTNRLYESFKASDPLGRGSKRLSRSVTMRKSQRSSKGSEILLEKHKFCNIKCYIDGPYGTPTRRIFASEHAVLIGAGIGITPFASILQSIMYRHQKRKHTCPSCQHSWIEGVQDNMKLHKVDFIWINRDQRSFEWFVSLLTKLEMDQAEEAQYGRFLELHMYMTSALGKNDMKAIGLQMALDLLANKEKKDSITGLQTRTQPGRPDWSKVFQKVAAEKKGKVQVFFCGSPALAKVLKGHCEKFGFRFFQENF", "assay": "compounds shifting NOX5 Amplex Red fluorescence – cell-based, HEK293-NOX5, NOX inhibitor project, primary screen (AID 1161)", "details": "HEK293-NOX5, ionomycin, 45 min, higher = more signal"}
{"smiles": "CC(C)[Si]1(C(C)C)O[C@@H](c2ccccc2)c2cc(-c3ccc(-c4ccc(Cl)c(Cl)c4)o3)nc(-c3ccccc3)c21", "z-score": 1.26}
{"smiles": "OCCCC1=CC(c2cccs2)N(Cc2cc3c(cc2Br)OCO3)CC1", "note": "(stereo not given)", "z-score": -0.768}
{"smiles": "CCOC(=O)C[C@H]1[C@H](OC(=O)c2ccc(C(=O)c3ccccc3)cc2)[C@@H](NC(=O)c2ccc3ccccc3c2)c2cc(OCCCO)ccc2N1C(=O)Cc1ccc(OC)cc1", "z-score": 0.161}
{"smiles": "C=C(CC1([C@@H](NP(=O)(c2ccccc2)c2ccccc2)[C@H]2C[C@@H]2CCCC)CC1)c1ccccc1", "z-score": -2.95}
{"smiles": "COc1cc(COC(C)=O)ccc1OC(C)=O", "z-score": -0.154}
{"smiles": "C=C(CCCC)/C(=C/C[C@@H](OC(=O)c1ccncc1)c1ccc(OCCO)cc1)c1cc(C(=O)OC)ccc1OC", "z-score": -1.9}
{"smiles": "C=C(CCCC)C(=O)CC[C@@H](OC(=O)c1ccccc1-c1ccccc1C(=O)O)c1ccc(OCCO)cc1", "z-score": -0.936}
{"smiles": "COCCOC(=O)N1C(=O)[C@@]2(c3cc(C#CCC(C(=O)OC)C(=O)OC)ccc31)[C@H](C(=O)Nc1nc3ccccc3s1)[C@H]1C(=O)O[C@H](c3ccccc3)[C@H](c3ccccc3)N1[C@@H]2c1ccccc1OCCO", "z-score": 0.234}
{"smiles": "NC(=O)N1C(=O)C2C(C1=O)C1C=C(c3ccc(CO)cc3)C2C(c2cccs2)N1Cc1cccc(OC(F)(F)F)c1", "note": "(stereo not given)", "z-score": -1.25}
{"smiles": "COCCOC(=O)N1C(=O)[C@@]2(c3cc(C#CCNC(N)=O)ccc31)[C@H](C(=O)N1CCN(c3ncccn3)CC1)[C@H]1C(=O)O[C@H](c3ccccc3)[C@H](c3ccccc3)N1[C@@H]2c1ccc(OCCO)cc1", "z-score": -0.121}
